Test results published in PubChem BioAssay.
Inconclusive results are not listed. Active and inactive are the calls of the source.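 The calls were made as follows, unless noted: active = GFP response, as percent of the DMSO control, above the screen-wide mean plus 3 SD, about 139; inconclusive = no response measured because the compound's own fluorescence interfered; inactive = the rest.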

Experiments:
[1] = rapamycin-like changes in RPL19A-GFP expression – cell-based, S. cerevisiae, multiplex flow cytometry, primary screen (AID 1862; in the data active = percent of DMSO control GFP below about 86%;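 also: lower values mimic rapamycin by blocking the RPL19A rise seen in DMSO cells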); conditions: S. cerevisiae RPL19A-GFP strain, flow cytometry fluorescence, 3 h; at 10 µM; stronger effect = lower value
[2] = TOR pathway GLN3 branch reporter MEP2-GFP changes – S. cerevisiae, multiplex flow cytometry, primary screen (AID 1867);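 also: median GFP channel fluorescence of barcode-gated MEP2-GFP cells measured by flow cytometry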; conditions: S. cerevisiae MEP2-GFP strain, 3 h, at 10 µM, stronger effect = higher value, 100% means same as DMSO wells
[3] = TOR pathway RTG branch CIT2 reporter changes – S. cerevisiae, GFP fusion, multiplex flow cytometry, primary screen (AID 1870;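 active = percent response above a set limit, the screen-wide mean plus 3 SD, cut at about 130% in these data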;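 also: barcoded CIT2-GFP strain pooled with four other GFP strains with rapamycin as positive control; median GFP fluorescence per well over plate mean of DMSO wells so 100% = DMSO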); conditions: S. cerevisiae CIT2-GFP expression, 3 h, at 10 µM, stronger effect = higher value
[4] = TOR pathway LAP4-GFP level changes – S. cerevisiae, multiplex flow cytometry, primary screen (AID 1873;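 active = GFP signal, as percent of the solvent control, above the screen mean plus 3 SD, about 149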); conditions: S. cerevisiae LAP4-GFP expression, 3 h, at 10 µM, stronger effect = higher value
[5] = yeast AGP1-GFP level changes, GLN3 branch – cell-based, multiplex flow cytometry, S. cerevisiae, primary screen (AID 1887;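 active = GFP signal above the screen-wide mean plus 3 SD, that is over about 124.5% of the solvent control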;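 also: AGP1-GFP fusion strain of S. cerevisiae within a five-strain barcoded multiplex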); conditions: 3 h, at 10 µM, stronger effect = higher value
[6] = hit retest on RPL19A-GFP reporter strain – cell-based, S. cerevisiae, flow cytometry, cherry picks, mother/daughter gates, confirmation (AID 2270;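 active = GFP response below 50% of the DMSO control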); conditions: 3 h, at 10 µM, stronger effect = lower value, 100 = same GFP as DMSO wells
[7] = yeast TOR pathway reporter LAP4-GFP change – cell-based, cherry picks, flow cytometry, mother/daughter gates, confirmation (AID 2271;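 active = GFP response above 150% of the DMSO control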;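 also: ratio of sample to DMSO plate mean so 100% equals DMSO level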); conditions: S. cerevisiae LAP4-GFP strain, 3 h, at 10 µM, stronger effect = higher value, 100 means same as DMSO control
[8] = TOR pathway reporter MEP2-GFP, retest of hits – S. cerevisiae, flow cytometry GFP, cherry picks, confirmation (AID 2272;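 active = GFP response above 150% of the DMSO control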;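 also: ratio of well signal to plate DMSO mean so 100% equals DMSO level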); conditions: S. cerevisiae MEP2-GFP strain, 3 h, at 10 µM, stronger effect = higher value
[9] = TOR pathway CIT2 reporter hit retest – S. cerevisiae, GFP fusion, cherry picks, mother/daughter gates, confirmation (AID 2274;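 active = GFP response above 150% of the DMSO level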); conditions: S. cerevisiae CIT2-GFP strain, flow cytometry, 3 h, at 10 µM, stronger effect = higher value
[10] = reduced mouse 2C T cell binding to pMHC/ICAM-1 vesicles – MLPCN validation set, flow cytometry, LFA-1/ICAM-1 modulator project, pilot screen (AID 2523;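 active = response below a set limit, under 55% cells CD8-positive and vesicle-bound, and CD8 cells' 90th-percentile brightness under 279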;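 as to vesicle binding response: mean PE anti-B7-1 fluorescence of CD8+ cells relative to row control; 100% = QL9-loaded vesicles with DMSO vehicle in the same plate row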); conditions: 2C mouse CD8+ T cells, at 7 µM, stronger effect = lower value; double positive events: measured here: CD8+/vesicle+ event percentage
[11] = target: Integrin beta-1 (Homo sapiens) + Integrin alpha-4 (Homo sapiens) (UniProt P13612+P05556); assay: alpha4beta1 integrin LIBS antibody binding reduction – U937 cells, HUTS-21 mAb, flow cytometry, validation set, VLA-4 allosteric modulator project, pilot screen (AID 2674;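 active = inhibition above 50%, about 3 SD of the validation set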;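 also: antibody binding induced by the VLA-4 ligand LDV present at three times its Kd; 0% = LDV ligand with antibody and no compound and 100% = antibody without LDV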); conditions: HUTS-21 LIBS mAb binding, at 6.7 µM, stronger effect = higher value, binding induced by LDV ligand
[12] = calorie-restriction mimetic ROS inhibitors, yeast – validation compound set, pilot screen (AID 2706;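 active = superoxide response below 65% of plate, a cut near 3 SD across the whole screen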;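 also: yeast exposed to compound for one week at 30 degrees C before staining; 100% = mean of all compound wells on the same plate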); conditions: S. cerevisiae aging, superoxide DHE fluorescence; at 10 µM; stronger effect = lower value
[13] = target: Beta-adrenergic receptor kinase 1 (Homo sapiens) (UniProt P25098); assay: GRK2 binders displacing RNA aptamer, biochemical, validation, human GRK2, bead flow cytometry (AID 488806;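 active = aptamer binding inhibition above 30%, about 3 SD of noise from non-fluorescent compounds; inactive = inhibition at or below 30%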); conditions: bead-bound GRK2, FAM-aptamer displacement, at 10 µM, stronger effect = higher value
[14] = target: Beta-2 adrenergic receptor (Homo sapiens) (UniProt P07550); assay: agonist-induced loss of surface beta2AR – cell-based, FAP fluorogen, flow cytometry, validation set, pilot screen (AID 504459;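 active = percent response above 42, roughly 3 SD of non-fluorescent test compounds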;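 also: agonist-driven loss of surface beta2AR via internalization measured by FAP dye flow cytometry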); conditions: Am2.2-beta2AR cells, at 10 µM, stronger effect = higher value
[15] = target: AP-2 complex subunit beta (Homo sapiens) (UniProt P63010); assay: beta-arrestin/AP2 interaction blockers – biochemical, validation set, GST-AP2 beads, flow cytometry, pilot screen (AID 504541;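 active = inhibition above 54%, about 3 SD of non-fluorescent compounds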;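 also: AP2 carries R879A mutation and is captured from E. coli lysate; bead-bound FITC arrestin peptide fluorescence measuring arrestin peptide binding to AP2; 0% = DMSO wells and 100% = excess unlabeled arrestin peptide control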); conditions: FITC arrestin peptide, at 10 µM, stronger effect = higher value, AP2 beta2 appendage fragment, R879A mutant
[16] = cytosolic pH regulators acting via V-ATPase – S. cerevisiae, pHLuorin, HTS validation (AID 504600; in the data active = response above about 15%;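 also: plate controls were DMSO for no effect and reference compound for full effect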); conditions: V-ATPase proton transport, at 10 µM, stronger effect = higher value
[17] = tested on: anti-desmoglein-3 scFv antibody binding to human DSG3; assay: blockers of pathogenic pemphigus antibody–desmoglein-3 binding – biochemical, validation compound set, bead-based, flow cytometry, pilot screen (AID 588368;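 active = binding below the plate cutoff, the plate median minus 3 SD, with a reading above zero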;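 also: signal is the median channel fluorescence of bead-bound GFP antibody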); conditions: Protein G beads, DSG3-Fc, scFv-GFP binding, at 10 µM, stronger effect = lower value
[18] = Nile Red efflux blockade in pump-expressing yeast – validation compound set, multiplex, phenotypic, pilot screen (AID 588506;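 active = efflux inhibition above 0.42, the validation set average plus 4 SD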;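 also: Nile Red retained in cells so higher fluorescence means more efflux inhibition; 0 = negative control wells and 1 = enniatin B 25 µM full block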); conditions: S. cerevisiae pump-expressing triplex, Nile Red efflux flow cytometry; at 10 µM; stronger effect = higher value; the pumps come from Candida albicans
[19] = target: ATP-binding cassette sub-family B member 6 (Homo sapiens) (UniProt Q9NP58); assay: blockers of ABCB6-driven porphyrin uptake – K562-ABCB6 cells, flow cytometry, validation set, pilot screen (AID 588550;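 active = inhibition above the screen-wide mean plus 3 SD, about 51%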;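 also: 0% = DMSO wells and 100% = benzethonium chloride 70 µM positive control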); conditions: K562-ABCB6 porphyrin accumulation, 1 h, at 10 µM, stronger effect = higher value
[20] = AML differentiation inducers, ER-HoxA9 marrow cells – cell-based, GFP/MAC1 double positive, flow cytometry, validation set, primary screen (AID 588685;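 active = differentiation response of at least 50%, scaled between solvent and reference control, from cells with both markers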;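 also: compound exposure lasts four days before antibody staining and flow analysis; 0% = DMSO wells and 100% = 5 µM fulvestrant positive control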); conditions: stronger effect = higher value, normalized: vehicle 0, fulvestrant 100
[21] = measured here: daughter cell gate
[22] = measured here: mother cell gate
[23] = measured here: daughter cell gate response
[24] = measured here: mother cell gate response

Chain of Beta-adrenergic receptor kinase 1 (Homo sapiens) (P25098 whole entry, looked up): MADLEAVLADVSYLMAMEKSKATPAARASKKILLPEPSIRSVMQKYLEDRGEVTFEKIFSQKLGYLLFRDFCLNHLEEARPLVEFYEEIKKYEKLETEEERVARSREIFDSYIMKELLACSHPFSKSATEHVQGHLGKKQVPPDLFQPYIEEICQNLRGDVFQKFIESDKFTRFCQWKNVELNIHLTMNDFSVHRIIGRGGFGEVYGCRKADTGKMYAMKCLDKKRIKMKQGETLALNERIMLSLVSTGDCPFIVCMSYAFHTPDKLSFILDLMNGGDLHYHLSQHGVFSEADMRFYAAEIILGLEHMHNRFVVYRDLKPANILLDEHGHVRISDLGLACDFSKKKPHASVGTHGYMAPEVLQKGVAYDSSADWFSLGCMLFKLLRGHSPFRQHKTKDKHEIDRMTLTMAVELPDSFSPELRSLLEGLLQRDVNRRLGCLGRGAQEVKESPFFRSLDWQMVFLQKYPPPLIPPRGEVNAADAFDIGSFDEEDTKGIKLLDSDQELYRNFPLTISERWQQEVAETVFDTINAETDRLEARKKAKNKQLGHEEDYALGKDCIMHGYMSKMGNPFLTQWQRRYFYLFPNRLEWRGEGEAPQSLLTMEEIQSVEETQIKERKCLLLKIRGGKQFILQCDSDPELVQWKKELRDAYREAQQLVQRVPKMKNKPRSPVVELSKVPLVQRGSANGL
Chain of AP-2 complex subunit beta (Homo sapiens) (P63010 whole entry, looked up, the tested form may be a part, one chain of several): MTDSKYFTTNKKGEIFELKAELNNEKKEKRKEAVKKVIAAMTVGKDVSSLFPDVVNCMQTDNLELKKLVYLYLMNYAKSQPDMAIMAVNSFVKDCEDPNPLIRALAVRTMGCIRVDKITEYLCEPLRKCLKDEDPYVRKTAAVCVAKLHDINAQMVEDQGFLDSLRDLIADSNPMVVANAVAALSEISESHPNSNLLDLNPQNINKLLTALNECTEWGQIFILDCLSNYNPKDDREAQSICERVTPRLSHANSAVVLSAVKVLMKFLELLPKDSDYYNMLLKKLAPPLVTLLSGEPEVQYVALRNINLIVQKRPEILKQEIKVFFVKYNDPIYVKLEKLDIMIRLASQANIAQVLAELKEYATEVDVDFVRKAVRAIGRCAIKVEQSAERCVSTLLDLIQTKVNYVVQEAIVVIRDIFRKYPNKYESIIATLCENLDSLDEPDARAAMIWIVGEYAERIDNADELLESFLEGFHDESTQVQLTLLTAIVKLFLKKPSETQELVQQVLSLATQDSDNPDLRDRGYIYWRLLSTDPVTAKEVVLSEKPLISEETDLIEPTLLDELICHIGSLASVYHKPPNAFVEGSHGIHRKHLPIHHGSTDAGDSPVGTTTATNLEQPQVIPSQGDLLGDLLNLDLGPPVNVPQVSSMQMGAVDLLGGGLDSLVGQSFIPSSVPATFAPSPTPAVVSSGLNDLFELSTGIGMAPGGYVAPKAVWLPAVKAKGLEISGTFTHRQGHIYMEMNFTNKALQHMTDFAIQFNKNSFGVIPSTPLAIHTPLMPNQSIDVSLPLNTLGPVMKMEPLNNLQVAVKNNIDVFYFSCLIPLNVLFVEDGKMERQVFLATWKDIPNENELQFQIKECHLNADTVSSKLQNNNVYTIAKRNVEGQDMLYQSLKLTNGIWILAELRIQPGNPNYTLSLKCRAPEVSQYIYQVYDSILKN
Chain of ATP-binding cassette sub-family B member 6 (Homo sapiens) (Q9NP58 whole entry, looked up): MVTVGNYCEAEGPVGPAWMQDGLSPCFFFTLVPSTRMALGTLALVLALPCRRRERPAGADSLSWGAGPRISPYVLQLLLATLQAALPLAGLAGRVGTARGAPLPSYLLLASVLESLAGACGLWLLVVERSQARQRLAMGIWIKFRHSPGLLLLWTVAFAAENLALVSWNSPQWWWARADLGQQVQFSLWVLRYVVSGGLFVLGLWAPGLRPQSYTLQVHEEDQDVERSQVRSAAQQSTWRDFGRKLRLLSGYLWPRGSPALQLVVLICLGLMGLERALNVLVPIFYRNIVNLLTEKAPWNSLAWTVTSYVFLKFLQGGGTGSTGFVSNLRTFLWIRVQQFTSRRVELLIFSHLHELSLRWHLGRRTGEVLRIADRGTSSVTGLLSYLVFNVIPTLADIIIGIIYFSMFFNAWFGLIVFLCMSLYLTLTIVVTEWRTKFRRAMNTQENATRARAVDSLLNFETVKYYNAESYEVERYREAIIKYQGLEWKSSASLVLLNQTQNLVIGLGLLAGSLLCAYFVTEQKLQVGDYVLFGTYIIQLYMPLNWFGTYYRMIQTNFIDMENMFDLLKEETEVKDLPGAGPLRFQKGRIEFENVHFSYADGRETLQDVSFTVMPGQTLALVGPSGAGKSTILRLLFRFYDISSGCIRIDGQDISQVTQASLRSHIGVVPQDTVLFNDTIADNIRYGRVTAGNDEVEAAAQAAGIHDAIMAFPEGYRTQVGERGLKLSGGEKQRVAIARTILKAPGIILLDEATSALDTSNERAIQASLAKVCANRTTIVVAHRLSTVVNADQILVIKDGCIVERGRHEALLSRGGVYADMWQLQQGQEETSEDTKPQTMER
Chain of Beta-2 adrenergic receptor (Homo sapiens) (P07550 whole entry, looked up): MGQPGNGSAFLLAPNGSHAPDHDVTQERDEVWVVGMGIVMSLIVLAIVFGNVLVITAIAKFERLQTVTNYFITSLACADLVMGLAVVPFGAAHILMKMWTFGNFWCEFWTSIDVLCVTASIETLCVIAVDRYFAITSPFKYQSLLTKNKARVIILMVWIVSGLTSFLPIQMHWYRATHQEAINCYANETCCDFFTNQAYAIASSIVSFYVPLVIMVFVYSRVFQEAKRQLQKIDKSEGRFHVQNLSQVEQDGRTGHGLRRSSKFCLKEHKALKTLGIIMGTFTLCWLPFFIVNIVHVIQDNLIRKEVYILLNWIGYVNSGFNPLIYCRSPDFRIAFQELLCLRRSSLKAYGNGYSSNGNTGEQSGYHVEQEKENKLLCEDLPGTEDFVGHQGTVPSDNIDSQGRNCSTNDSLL
Chain of Integrin beta-1 (Homo sapiens) + Integrin alpha-4 (Homo sapiens) (P05556 whole entry, looked up): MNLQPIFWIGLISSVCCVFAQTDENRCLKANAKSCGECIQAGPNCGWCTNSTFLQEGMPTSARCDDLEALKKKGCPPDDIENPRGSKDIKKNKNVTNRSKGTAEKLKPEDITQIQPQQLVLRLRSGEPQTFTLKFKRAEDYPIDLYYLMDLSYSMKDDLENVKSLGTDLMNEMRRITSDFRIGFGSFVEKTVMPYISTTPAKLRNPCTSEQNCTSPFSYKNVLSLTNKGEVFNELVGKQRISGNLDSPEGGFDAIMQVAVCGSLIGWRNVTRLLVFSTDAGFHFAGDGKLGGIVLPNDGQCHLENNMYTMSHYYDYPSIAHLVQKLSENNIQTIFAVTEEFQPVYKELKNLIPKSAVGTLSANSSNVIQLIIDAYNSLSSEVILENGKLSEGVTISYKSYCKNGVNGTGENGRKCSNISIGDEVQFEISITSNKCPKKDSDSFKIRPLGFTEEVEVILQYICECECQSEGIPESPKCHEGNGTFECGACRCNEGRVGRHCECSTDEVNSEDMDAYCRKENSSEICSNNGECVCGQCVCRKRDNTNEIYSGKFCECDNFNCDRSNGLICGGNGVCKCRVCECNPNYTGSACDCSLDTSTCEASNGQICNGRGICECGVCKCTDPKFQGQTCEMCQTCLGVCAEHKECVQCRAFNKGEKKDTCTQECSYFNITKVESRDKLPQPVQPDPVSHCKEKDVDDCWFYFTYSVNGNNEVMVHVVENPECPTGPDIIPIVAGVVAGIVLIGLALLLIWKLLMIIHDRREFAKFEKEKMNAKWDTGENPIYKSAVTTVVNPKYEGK
Chain of Integrin beta-1 (Homo sapiens) + Integrin alpha-4 (Homo sapiens) (P13612 whole entry, looked up): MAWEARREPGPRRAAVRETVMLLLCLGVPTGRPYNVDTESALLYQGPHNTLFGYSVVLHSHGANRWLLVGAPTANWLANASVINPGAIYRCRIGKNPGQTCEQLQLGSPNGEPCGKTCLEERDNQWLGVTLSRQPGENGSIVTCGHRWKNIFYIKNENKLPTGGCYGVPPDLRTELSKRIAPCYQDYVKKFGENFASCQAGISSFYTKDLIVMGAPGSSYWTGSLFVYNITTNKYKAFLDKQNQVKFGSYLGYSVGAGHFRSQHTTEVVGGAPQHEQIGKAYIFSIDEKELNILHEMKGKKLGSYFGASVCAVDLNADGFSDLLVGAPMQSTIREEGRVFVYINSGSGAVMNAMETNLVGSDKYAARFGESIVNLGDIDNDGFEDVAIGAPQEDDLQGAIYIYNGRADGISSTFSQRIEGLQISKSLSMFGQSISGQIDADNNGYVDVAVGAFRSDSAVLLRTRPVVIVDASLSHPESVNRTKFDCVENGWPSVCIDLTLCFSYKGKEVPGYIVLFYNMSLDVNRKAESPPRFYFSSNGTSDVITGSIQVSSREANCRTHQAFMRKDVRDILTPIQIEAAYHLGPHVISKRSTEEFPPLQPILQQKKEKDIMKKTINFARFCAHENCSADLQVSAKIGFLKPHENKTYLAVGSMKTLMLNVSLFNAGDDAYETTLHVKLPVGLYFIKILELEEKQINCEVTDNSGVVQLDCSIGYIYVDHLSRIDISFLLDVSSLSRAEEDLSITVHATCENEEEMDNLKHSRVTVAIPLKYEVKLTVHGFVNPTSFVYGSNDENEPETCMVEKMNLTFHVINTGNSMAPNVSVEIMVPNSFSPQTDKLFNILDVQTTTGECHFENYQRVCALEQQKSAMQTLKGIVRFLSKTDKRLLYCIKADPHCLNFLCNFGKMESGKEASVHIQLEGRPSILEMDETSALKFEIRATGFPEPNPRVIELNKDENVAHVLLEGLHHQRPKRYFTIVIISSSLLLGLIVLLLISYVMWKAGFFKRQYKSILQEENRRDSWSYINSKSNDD

c1ccc2c(c1)CCOC2CNCCCN1CCCCC1 (stereo not drawn)
113%: GFP response, % of DMSO [9, 22]
105%: GFP response, % of DMSO [9, 21]
97.2%: GFP response relative to DMSO [7, 23]
102%: GFP response vs DMSO [6, 22]
101%: GFP response vs DMSO [6, 21]
52.2%: double positive events [10]
inactive: percent of DMSO control GFP [1] 92% | GFP response vs DMSO [4] 98% | GFP response, % of DMSO [5] 113% | GFP response vs DMSO [6] 101% | GFP response relative to DMSO [7] 92.6% | GFP response vs DMSO [8] 100% | GFP response, % of DMSO [9] 108% | vesicle binding response [10] 279% | inhibition [11] 14.2% | superoxide response (% of plate) [12] 110% | aptamer binding inhibition [13] -3% | response [14] 0.72% | inhibition [15] -5.37% | response [16] -6.48% | binding (% of control) [17] 105% | efflux inhibition (fraction of control) [18] 0.01 | inhibition [19] -2% | differentiation response [20] -3.28%
94.2%: GFP response relative to DMSO [7, 24]
active: GFP response vs DMSO [2] 142% | percent response of DMSO control [3] 126%

C[C@]12CC[C@@H]3c4ccc(O)cc4C(=O)C[C@H]3[C@@H]1CC[C@@H]2O
active: GFP response vs DMSO [2] 148% | vesicle binding response [10] 60.7%
inactive: percent of DMSO control GFP [1] 98.3% | percent response of DMSO control [3] 116% | GFP response vs DMSO [4] 88% | GFP response, % of DMSO [5] 97.5% | GFP response vs DMSO [6] 97.4% | GFP response relative to DMSO [7] 90.2% | GFP response vs DMSO [8] 95.7% | GFP response, % of DMSO [9] 111% | inhibition [11] -0.33% | superoxide response (% of plate) [12] 104% | aptamer binding inhibition [13] 1% | response [14] -10.5% | inhibition [15] 44.1% | response [16] -4.63% | binding (% of control) [17] 91.9% | efflux inhibition (fraction of control) [18] 0.37 | inhibition [19] 0% | differentiation response [20] 0.82%
39.3%: double positive events [10]
95.6%: GFP response vs DMSO [6, 21] | GFP response relative to DMSO [7, 23]
98.5%: GFP response vs DMSO [6, 22]
108%: GFP response, % of DMSO [9, 21]
113%: GFP response, % of DMSO [9, 22]
92.1%: GFP response relative to DMSO [7, 24]

NS(=O)(=O)c1cc2c(cc1Cl)NCNS2(=O)=O
inactive: percent of DMSO control GFP [1] 99.7% | GFP response vs DMSO [2] 102% | percent response of DMSO control [3] 95.7% | GFP response vs DMSO [4] 132% | GFP response, % of DMSO [5] 123% | vesicle binding response [10] 245% | inhibition [11] -4.52% | superoxide response (% of plate) [12] 89.4% | aptamer binding inhibition [13] -2% | response [14] -19.4% | inhibition [15] -24.8% | response [16] 0.56% | binding (% of control) [17] 105% | efflux inhibition (fraction of control) [18] 0 | inhibition [19] 2% | differentiation response [20] -11.9%
62.4%: double positive events [10]

O=C(c1ccc(Cl)cc1)C1CCCN(C(=O)/C=C/c2ccccn2)C1 (stereo not drawn)
57.5%: double positive events [10]
inactive: percent of DMSO control GFP [1] 92.4% | GFP response vs DMSO [2] 102% | percent response of DMSO control [3] 97.7% | GFP response vs DMSO [4] 137% | GFP response, % of DMSO [5] 115% | vesicle binding response [10] 280% | inhibition [11] -1.12% | superoxide response (% of plate) [12] 91.6% | aptamer binding inhibition [13] -3% | response [14] -44.8% | inhibition [15] -19.4% | response [16] 2.11% | binding (% of control) [17] 106% | efflux inhibition (fraction of control) [18] 0 | inhibition [19] -2% | differentiation response [20] -1.05%
